# The whole screen tested about 220,000 compounds, of which about 2,000 (0.91%) were called active. Inconclusive results (about 2%) are left out. No stated cut-off is given here; in the data, inconclusive means inhibition above about 80% without an active follow-up result; inactive means below that; test concentration not stated here. The list is a sample of the results. Potency and affinity values are given separately.
# Assay: M. tuberculosis H37Rv growth inhibitors, H37Rv strain (AID 1626);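 further: bacteria incubated seven days before Alamar blue readout; 0% = bacteria only wells and 100% = bacteria with antibiotic wells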
# Conditions: active compounds read high, concentration not given here
row,Compound,inhibition
1,Nc1nnc(SCC(=O)Nc2ccccc2)s1,-3.63% (inactive)
2,C=C1C(=O)[C@@]23[C@H](O)C[C@@H]4C(C)(C)CC[C@H](O)[C@]4(C)[C@@H]2C[C@H](O)[C@@H]1[C@H]3O,-0.64% (inactive)
3,C#CCONC(=O)c1cc(OCC(F)(F)F)ccc1OCC(F)(F)F,-4.59% (inactive)
4,c1ccc(C(c2ccccc2)c2noc(CN3CCN(CC4CC4)CC3)n2)cc1,0.03% (inactive)
5,O=C(N/N=C/C=C/c1ccccc1)c1cccnc1,-6.98% (inactive)
6,Cc1[nH]c(=O)[nH]c(=O)c1S(=O)(=O)N(C)Cc1ccccc1,-4.39% (inactive)
7,CSCC[C@H](NC(=O)c1cc([N+](=O)[O-])ccc1Cl)c1nc2ccccc2[nH]1,3.89% (inactive)
8,CSCCC(NC(=O)c1cccc([N+](=O)[O-])c1)c1nc2ccccc2[nH]1 (stereo unspecified),24.1% (inactive)
9,CCN(CCCNC(=O)C1CCC(=O)N1Cc1ccccc1Cl)c1cccc(C)c1 (stereo unspecified),4.14% (inactive)
10,CCOC(=O)C1=C(C)NC(=O)NC1c1c(C)nn(-c2ccccc2)c1Cl (stereo unspecified),-11.2% (inactive)
11,O=Nc1c(O)[nH]c2ccc(Cl)cc12,-4.64% (inactive)
12,O=C1CCCC(O)=C1C=Nc1ccc(O)cc1,3.95% (inactive)
13,CCOC(=O)c1c(-c2ccc(OC)cc2)csc1/N=C/C1=C(O)CCCC1=O,4.93% (inactive)
14,Cc1cc(C)cc(N=Cc2c(O)c3ccccc3oc2=O)c1,6.96% (inactive)
15,O=C1CCCC(O)=C1C=Nc1cccc(C(F)(F)F)c1,8.3% (inactive)
16,COc1cccc(N=CC2=C(O)CCCC2=O)c1,-8.36% (inactive)
17,Cc1ccccc1N=Cc1cccc(O)c1O,30.2% (inactive)
18,Cc1cccc(-c2nc(C#N)c(NCC3CCCO3)o2)c1 (stereo unspecified),8.91% (inactive)
19,CN(C)S(=O)(=O)c1ccc(NC(=S)NC(=O)c2cccs2)cc1,-8.18% (inactive)
20,CCCc1nnc(NC(=O)CCCN2C(=O)c3ccccc3C2=O)s1,-6.93% (inactive)
21,COC(=O)CCC(=O)N1CCc2cc(S(=O)(=O)N3CCc4ccccc43)ccc21,-6.96% (inactive)

row,Compound,inhibition
1,Cc1c(NC(=O)CSc2nnc(COc3ccccc3)n2-c2ccccc2)c(=O)n(-c2ccccc2)n1C,-6.74% (inactive)
2,COc1ccc(C2SC[C@@H](C(=O)O)N2C(C)=O)cc1 (stereo partly specified),-5.12% (inactive)
3,CC(C)C(=O)Nc1ncc(Cc2cccc(Cl)c2)s1,17.7% (inactive)
4,O=C(CN1CCOCC1)Nc1ncc(Cc2ccccc2Cl)s1,9.04% (inactive)
5,N=C1SCC(=O)N1c1nc(-c2ccccc2)cs1,-8.62% (inactive)
6,Cc1ccc(-c2csc(N3C(=N)SCC3=O)n2)cc1,-8.29% (inactive)
7,CCc1nnc(N2C(=N)SCC2=O)s1,10% (inactive)
8,O=C(CN1CCOCC1)Nc1ncc(Cc2cccc(Cl)c2)s1,9.73% (inactive)
9,CC(C)(C)C(=O)Cn1c(NCCCl)nc2ccccc21,0.32% (inactive)
10,CCc1ccccc1NC(=O)CN(C)C(=O)Cn1cc(C(F)(F)F)cc(Cl)c1=O,10% (inactive)
11,CCN(CC(=O)Nc1ccc(NC(C)=O)cc1)C(=O)/C=C/c1cccs1,-2.91% (inactive)
12,Clc1ccc(CN2CCN(c3ncnc4scc(-c5cccs5)c34)CC2)cc1,7.36% (inactive)
13,O=C(Cn1cc2c(n1)CCCC2)NCCCN1CCN(C2CCCCC2)CC1,-6.49% (inactive)
14,CC(=O)/C(=C(/O)c1ccccc1)c1nc2ccccc2[nH]1,2.45% (inactive)
15,O=C(OCc1ccccc1)C1=NNC2C(=O)N(Cc3ccccc3)C(=O)C12 (stereo unspecified),8.28% (inactive)
16,COCCn1c(SCC(=O)N2CC(=O)Nc3ccccc32)nc2ccccc2c1=O,14.5% (inactive)
17,CCc1ccc(-c2cc(C(F)(F)F)n3nc(C(=O)Nc4c(C)nn(Cc5ccccc5C)c4C)cc3n2)s1,2.87% (inactive)
18,CCc1ccc(-c2cc(C(F)(F)F)n3nc(C(=O)Nc4c(C)nn(Cc5ccccc5Cl)c4C)cc3n2)s1,-4.86% (inactive)
19,O=S(=O)(Nc1ccc(C(F)(F)F)cc1)c1cnc[nH]1,-0.2% (inactive)
20,CCOC(=O)C(C(=O)OCC)N(C#N)c1nc(C)cc(C)n1,-14% (inactive)
21,CCOC(=O)CNC(=O)CSc1nnc(-c2ccccc2)c(-c2ccccc2)n1,-8.15% (inactive)

row,Compound,inhibition
1,CCOC(=O)CNC(=O)CSc1nnc(-c2cccc(C)c2)n1-c1ccc(OC)cc1,3.71% (inactive)
2,CCOC(=O)N1CCN(Cc2nc(-c3cccc(C)c3)no2)CC1,-1.51% (inactive)
3,Cc1cccc(-c2nsc(SCC(=O)Nc3nccs3)n2)c1,10.4% (inactive)
4,CCOC(=O)CSc1nc(-c2ccc(OC)cc2)ns1,57.1% (inactive)
5,Cc1cccc(-c2nsc(SCC(=O)c3ccc(Cl)cc3)n2)c1,94% (inactive)
6,CCOC(=O)CNC(=O)CSc1nnc(SCC(=O)NCC(=O)OCC)s1,-11.7% (inactive)
7,CCOC(=O)CSc1nc(-c2ccccc2)nc2ccccc12,-6.27% (inactive)
8,COc1ccc(C2=NOC(C(=O)N3CCN(c4ccccc4OC)CC3)C2)cc1 (stereo unspecified),10.3% (inactive)
9,COc1ccc(NC(=O)COC(=O)Cc2ccc(Br)cc2)cc1,15.8% (inactive)
10,Cn1c2ccccc2c(=O)c2c(=O)n(Cc3ccco3)c(-c3ccc(C(C)(C)C)cc3)nc21,50.6% (inactive)
11,Cc1c(F)cccc1NC(=O)CCC(=O)O,0.24% (inactive)
12,O=C(c1cnc2sccn2c1=O)N1CCCc2ccccc21,0.62% (inactive)
13,CNC(=O)CSCCn1c(SCC(=O)NC)nc2ccccc2c1=O,-1.73% (inactive)
14,CC(=O)c1cccc(NC(=O)C(C)OC(=O)CNC(=O)c2ccc(C)s2)c1 (stereo unspecified),-1.06% (inactive)
15,O=C(O)c1ccc(CSc2ncn[nH]2)cc1,-5.36% (inactive)
16,Clc1ccc(CSc2ncn[nH]2)cc1,74.3% (inactive)
17,Cc1ccc(C)c(N(C)S(=O)(=O)c2cccc3nsnc23)c1,-5.61% (inactive)
18,COc1cccc(NC(=S)N(Cc2ccccn2)Cc2ccccc2Cl)c1,8.54% (inactive)
19,CCn1c(=O)cc(NC2=NCC(C)CN2c2cccc(Cl)c2)n(C)c1=O (stereo unspecified),-2.51% (inactive)

# Reference: PubChem BioAssay AID1626 (SRMLSC, 2009)
